# The entries come from a sample that favours the strongest signals as a whole.
# B1: CLEC5A (Homo sapiens), Q9NY25 (protein)
# chain: MNWHMIISGLIVVVLKVVGMTLFLLYFPQIFNKSNDGFTTTRSYGTVSQIFGSSSPSPNGFITTRSYGTVCPKDWEFYQARCFFLSTSESSWNESRDFCKGKGSTLAIVNTPEKLKFLQDITDAEKYFIGLIYHREEKRWRWINNSVFNGNVTNQNQNFNCATIGLTKTFDAASCDISYRRICEKNAK
# Assays:
# Test in all cases: glycan array binding signal (z-score within array); higher = stronger binding
# Conditions in all cases: glycan notation: IUPAC condensed, linker removed
# [1] = biological target: Glc(a1-6)Glc(a1-6)Glc(a1-6)Glc(a1-6)Glc
# Method in brief: (§1)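 The binding signal is a Z-score computed within each array and averaged over linkers. Arrays of the same protein sequence at different concentrations or buffers were also averaged together. Data originate from 3228 arrays in the Consortium for Functional Glycomics database, kept only where the protein sequence was available.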
# [2] = biological target: Glc(a1-6)Glc(a1-6)Glc(a1-6)Glc(a1-6)Glc(a1-6)Glc(a1-6)Glc
# Method in brief: as §1
# [3] = biological target: Glc(a1-6)Glc(a1-6)Glc(a1-6)Glc(a1-6)Glc(a1-6)Glc(a1-6)Glc(a1-6)Glc(a1-6)Glc(a1-6)Glc(a1-6)Glc(a1-6)Glc(a1-6)Glc
# Method in brief: as §1
# [4] = biological target: Glc(b1-3)Glc(b1-3)Glc(b1-3)Glc(b1-3)Glc
# Method in brief: as §1
# [5] = biological target: Glc(b1-3)Glc(b1-3)Glc(b1-3)Glc(b1-3)Glc(b1-3)Glc(b1-3)Glc
# Method in brief: as §1
# Glc(b1-4)Glc = biological target: Glc(b1-4)Glc
# Method in brief: as §1
# [6] = biological target: Glc(b1-6)Glc(b1-6)Glc(b1-6)Glc(b1-6)Glc(b1-6)Glc(b1-6)Glc(b1-6)Glc(b1-6)Glc(b1-6)Glc(b1-6)Glc(b1-6)Glc
# Method in brief: as §1
# GlcA(b1-3)Gal = biological target: GlcA(b1-3)Gal
# Method in brief: as §1
# [7] = biological target: GlcA(b1-3)Gal(b1-4)GlcNAc(b1-3)Gal(b1-4)Glc
# Method in brief: as §1
# [8] = biological target: GlcA(b1-3)GlcNAc(b1-4)GlcA(b1-3)GlcNAc
# Method in brief: as §1
# [9] = biological target: GlcA3S(b1-3)Gal(b1-4)GlcNAc(b1-3)Gal(b1-4)Glc
# Method in brief: as §1
# [10] = biological target: GlcNAc(a1-4)Gal(b1-3)[Fuc(a1-2)]Gal
# Method in brief: as §1
# [11] = biological target: GlcNAc(a1-4)Gal(b1-4)GlcNAc
# Method in brief: as §1
# [12] = biological target: GlcNAc(a1-4)Gal(b1-4)GlcNAc(b1-3)Gal(b1-4)[Fuc(a1-3)]GlcNAc(b1-3)Gal(b1-4)[Fuc(a1-3)]GlcNAc
# Method in brief: as §1
# GlcNAc(b1-3)Gal(b1-4)Glc = biological target: GlcNAc(b1-3)Gal(b1-4)Glc
# Method in brief: as §1
# [13] = biological target: GlcNAc(b1-3)Gal(b1-4)GlcNAc(b1-2)Man(a1-3)[GlcNAc(b1-3)Gal(b1-4)GlcNAc(b1-2)Man(a1-6)]Man(b1-4)GlcNAc(b1-4)[Fuc(a1-6)]GlcNAc
# Method in brief: as §1
# [14] = biological target: GlcNAc(b1-3)Gal(b1-4)GlcNAc(b1-3)Gal(b1-4)GlcNAc(b1-3)Gal(b1-4)GlcNAc(b1-3)Gal(b1-4)GlcNAc(b1-2)Man(a1-3)[GlcNAc(b1-3)Gal(b1-4)GlcNAc(b1-3)Gal(b1-4)GlcNAc(b1-3)Gal(b1-4)GlcNAc(b1-3)Gal(b1-4)GlcNAc(b1-2)Man(a1-6)]Man(b1-4)GlcNAc(b1-4)[Fuc(a1-6)]GlcNAc
# Method in brief: as §1
# Kdn(a2-6)Gal = biological target: Kdn(a2-6)Gal
# Method in brief: as §1
# Man(a1-2)Man = biological target: Man(a1-2)Man
# Method in brief: as §1
# [15] = biological target: Man(a1-2)Man(a1-6)[Man(a1-3)]Man(a1-6)[Man(a1-2)Man(a1-2)Man(a1-3)]Man
# Method in brief: as §1
# [16] = biological target: Man(a1-3)[Man(a1-6)]Man(a1-6)[Man(a1-3)]Man(b1-4)GlcNAc(b1-4)GlcNAc
# Method in brief: as §1
# [17] = biological target: Neu5Ac(a2-3)Gal(b1-3)GlcNAc(b1-4)Gal(b1-4)Glc
# Method in brief: as §1
# [18] = biological target: Neu5Ac(a2-3)Gal(b1-3)GlcNAc6S
# Method in brief: as §1
# [19] = biological target: Neu5Ac(a2-3)Gal(b1-4)[Fuc(a1-3)]GlcNAc(b1-3)GalNAc
# Method in brief: as §1
# [20] = biological target: Neu5Ac(a2-3)Gal(b1-4)[Fuc(a1-3)]GlcNAc(b1-4)GalNAc(b1-3)Gal(b1-4)Glc
# Method in brief: as §1
# [21] = biological target: Neu5Ac(a2-3)Gal(b1-4)[Fuc2Me(a1-3)]GlcNAc(b1-3)Gal
# Method in brief: as §1
# [22] = biological target: Neu5Ac(a2-3)Gal6S(b1-4)[Fuc(a1-3)]GlcNAc
# Method in brief: as §1
# [23] = biological target: Neu5Ac(a2-6)Gal(b1-3)GlcNAc(b1-3)[Fuc(a1-3)[Gal(b1-4)]GlcNAc(b1-6)]Gal(b1-4)Glc
# Method in brief: as §1
# [24] = biological target: Neu5Ac(a2-6)Gal(b1-4)GlcNAc(b1-2)Man(a1-3)[Neu5Ac(a2-3)Gal(b1-4)GlcNAc(b1-2)Man(a1-6)]Man(b1-4)GlcNAc(b1-4)GlcNAc
# Method in brief: as §1
# [25] = biological target: Neu5Ac(a2-6)Gal(b1-4)GlcNAc(b1-3)Gal(b1-4)GlcNAc(b1-3)GalNAc
# Method in brief: as §1
# [26] = biological target: Neu5Ac(a2-6)Gal(b1-4)GlcNAc(b1-3)Gal(b1-4)[Fuc(a1-3)]GlcNAc(b1-3)Gal(b1-4)[Fuc(a1-3)]GlcNAc
# Method in brief: as §1
# [27] = biological target: Neu5Ac(a2-8)Neu5Ac(a2-3)[Gal(b1-3)GalNAc(b1-4)]Gal(b1-4)Glc
# Method in brief: as §1
# [28] = biological target: Neu5Ac(a2-8)Neu5Ac(a2-8)Neu5Ac(a2-3)[Gal(b1-3)GalNAc(b1-4)]Gal(b1-4)Glc
# Method in brief: as §1
# [29] = biological target: Neu5Ac(b2-6)Gal(b1-4)GlcNAc
# Method in brief: as §1
# Neu5Ac(b2-6)GalNAc = biological target: Neu5Ac(b2-6)GalNAc
# Method in brief: as §1
# [30] = biological target: Neu5Ac9Ac(a2-3)Gal(b1-3)GlcNAc
# Method in brief: as §1
# [31] = biological target: Neu5Gc(a2-8)Neu5Ac(a2-3)Gal(b1-4)GlcNAc
# Method in brief: as §1
# [32] = biological target: Xyl(b1-2)[Man(a1-3)][Man(a1-6)]Man(b1-4)GlcNAc(b1-4)[Fuc(a1-3)]GlcNAc
# Method in brief: as §1
binder,measurement,setting,value
B1,glycan array binding signal (z-score),[1],-0.32
same,glycan array binding signal (z-score),[2],1.51
same,glycan array binding signal (z-score),[3],2.19
same,glycan array binding signal (z-score),[4],6.52
same,glycan array binding signal (z-score),[5],1.8
same,glycan array binding signal (z-score),Glc(b1-4)Glc,-0.371
same,glycan array binding signal (z-score),[6],1.8
same,glycan array binding signal (z-score),GlcA(b1-3)Gal,-0.34
same,glycan array binding signal (z-score),[7],-0.32
same,glycan array binding signal (z-score),[8],-0.32
same,glycan array binding signal (z-score),[9],-0.074
same,glycan array binding signal (z-score),[10],-0.32
same,glycan array binding signal (z-score),[11],-0.125
same,glycan array binding signal (z-score),[12],1.74
same,glycan array binding signal (z-score),GlcNAc(b1-3)Gal(b1-4)Glc,6.6
same,glycan array binding signal (z-score),[13],-0.014
same,glycan array binding signal (z-score),[14],1.7
same,glycan array binding signal (z-score),Kdn(a2-6)Gal,-0.32
same,glycan array binding signal (z-score),Man(a1-2)Man,1.03
same,glycan array binding signal (z-score),[15],-0.249
same,glycan array binding signal (z-score),[16],0.488
same,glycan array binding signal (z-score),[17],-0.012
same,glycan array binding signal (z-score),[18],0.026
same,glycan array binding signal (z-score),[19],1.67
same,glycan array binding signal (z-score),[20],-0.32
same,glycan array binding signal (z-score),[21],0.548
same,glycan array binding signal (z-score),[22],0.366
same,glycan array binding signal (z-score),[23],0.258
same,glycan array binding signal (z-score),[24],-0.161
same,glycan array binding signal (z-score),[25],-0.189
same,glycan array binding signal (z-score),[26],-0.16
same,glycan array binding signal (z-score),[27],-0.133
same,glycan array binding signal (z-score),[28],-0.191
same,glycan array binding signal (z-score),[29],-0.302
same,glycan array binding signal (z-score),Neu5Ac(b2-6)GalNAc,-0.184
same,glycan array binding signal (z-score),[30],-0.191
same,glycan array binding signal (z-score),[31],-0.121
same,glycan array binding signal (z-score),[32],-0.32

# Source: the supplement of paper PMC8728848
